This is a sample that favours compounds with a hit; in the whole collection about 12% have one here.
Cl transport mod – KCC2 cotransporter modulators, thallium flux, primary screen, cell-based, HEK293 KCC2, FluoZin-2 fluorescence, MLSMR. KCC2 cells, thallium flux FluoZin-2 fluorescence. B-score of Tl+ flux slope (higher = more flux/activation; lower = inhibition) at 10 µM. actives 2.2% (n = 190,000). AID 1456, 2008;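 active = thallium flux slope and its plate-corrected score both differing from the plate sample mean at a set confidence after two filtering rounds, in either direction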;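 note: slope of fluorescence scaled to starting intensity during 10 to 20 s after thallium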
ROMK mod – ROMK potassium channel modulators, primary screen, cell-based, thallium flux, MLSMR library; ATP-sensitive inward rectifier potassium channel 1 (Homo sapiens), P48048; Tet-inducible ROMK, thallium flux fluorescence; actives lie on both sides; B-score at 10 µM; actives 2% (n = 130,000); AID 1918, 2009;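 active = signal ratio slope over the read window, or its plate-corrected B-score, at least 3 SD from the plate mean, either direction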;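 note: B-score of the F/F0 ratio slope over 7 to 12 s after thallium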
Calpain2 inh – inhibitors of pig calpain II, primary screen, biochemical, fluorogenic peptide substrate, 1536-well; purified calpain II, 30 min; inhibition, % at 16 µM; actives 0.37% (n = 220,000); AID 1236, 2008;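 active = inhibition above about 50%, limit read from the data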
WT yeast gro inh – growth inhibition of WT strain, primary screen, mitochondrial fusion inhibitor project, WT and mutant strains, chemical genetic; actives 2.1% (n = 190,000); inhibition, % at 10 µM; mitochondrial fusion phenotypic screen; AID 1362, 2008; in the data active = inhibition above about 58%; tested in S. cerevisiae
Lmaj promast – Leishmania major promastigote growth inhibition, primary screen; AID 1063, 2008; actives 9% (n = 200,000); Leishmania major promastigotes, resazurin fluorescence viability; inhibition, % at 10 µM; in the data active = inhibition above about 50%;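 note: promastigotes grown with compound for 44 hours at 28 °C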
Large screens that a line does not name were inactive.

COc1ccc(C(CCNC(C)c2ccccc2)c2ccc(F)cc2)cc1 (stereo not drawn)	WT yeast gro inh 59, Lmaj promast 100 (no result: ROMK mod)
CC(C)(C)n1nnnc1C(c1cccs1)N1CCN(C(=O)c2ccco2)CC1 (stereo not drawn)	none (no result: ROMK mod)
N/C(=N\OC(=O)c1cc(-c2ccccc2)nc2ccccc12)c1ccccn1	WT yeast gro inh 66
Cc1ccc(NC(=O)Cn2cccc2)cc1	none (no result: ROMK mod)
Cc1onc(-c2ccccc2)c1C(=O)N/N=C/c1cc2c(cc1Br)OCO2	Lmaj promast 100
COc1ccc(N(C)S(=O)(=O)c2cccc(C(=O)Nc3ccc4c(c3)OCCO4)c2)cc1	none
O=C(N/N=C1\CCS(=O)(=O)c2ccc(F)cc21)c1ccc(O)cc1	none (no result: ROMK mod, WT yeast gro inh, Lmaj promast)
CCOc1[nH]n(-c2ccccc2)c(=O)c1C=NCc1cccnc1	none
CC(C)N1C(=O)c2ccccc2N(Cc2ccccc2)S1(=O)=O	none (no result: ROMK mod, WT yeast gro inh, Lmaj promast)
CCOC(=O)Cc1nn(Cc2nc(-c3ccc(C)cc3)cs2)c(=O)c2ccccc12	none (no result: ROMK mod, WT yeast gro inh, Lmaj promast)
COc1ccc(C(=O)c2c(C(F)(F)F)oc3c2C(=O)c2ccccc2C3=O)cc1OC	WT yeast gro inh 90.4, Lmaj promast 100.3 (no result: Cl transport mod)
O=C(NCC(c1cccs1)N1CCOCC1)c1ccc(Cl)s1 (stereo not drawn)	none (no result: Cl transport mod)
Cc1ccc(Nc2c(-c3ccccn3)nc3cccc(C)n23)cc1	Lmaj promast 100.7
O=C(COC(=O)c1ccc2c(c1)C(=O)N(Cc1ccncc1)C2=O)Nc1ccccc1[N+](=O)[O-]	Lmaj promast 54.4 (no result: ROMK mod)
CC1CCN(Cc2ccc(NC(=O)C3CCN(c4nnc(-n5cccc5)s4)CC3)cc2)CC1	Lmaj promast 92 (no result: ROMK mod)
COc1ccc2[nH]c(C)c(CCNC(=S)Nc3cccc(C)c3C)c2c1	Lmaj promast 61
O=C(O)c1c[nH]c2ccc(F)cc2c1=O	none
Cc1nc(N2N=C3/C(=C/c4ccc(F)cc4)CCCC3C2c2ccc(F)cc2)sc1C(=O)N(C)C (stereo not drawn)	WT yeast gro inh 74 (no result: ROMK mod)
O=C1CC(c2cccc(Cl)c2)Cc2nc(N3CCN(c4ccccc4)CC3)ncc21 (stereo not drawn)	none (no result: ROMK mod)
O=C(COc1ccc(Br)cc1)Nc1ccncc1	none
O=C(c1ccco1)N1CCN(C(c2ccc(Cl)cc2)c2nnnn2CC2CCCO2)CC1 (stereo not drawn)	Lmaj promast 62.9 (no result: Cl transport mod)
COc1cccc(-c2nc(CS(=O)CC(=O)NCc3ccccc3)c(C)o2)c1 (stereo not drawn)	none (no result: Cl transport mod, ROMK mod)
O=C1c2ccccc2NC(c2ccc(Cl)cc2Cl)N1Cc1ccccc1 (stereo not drawn)	WT yeast gro inh 80.6, Lmaj promast 82.1
O=C(/C=C1\SC(=O)N(CC(=O)Nc2ccc(F)cc2)C1=O)Nc1ccc(Cl)cc1	Lmaj promast 52
CCc1ccc2nc(NC(=O)Cn3cnc4ccccc4c3=O)sc2c1	Calpain2 inh 72
Cc1ccc(/C=C/C(=O)N2CCCC(C)C2)cc1 (stereo not drawn)	none (no result: ROMK mod)
Fc1ccc(OCCOCCNCC2CCCO2)cc1 (stereo not drawn)	none
Cc1ccc(C)c(Nc2nc(N)c3ccccc3n2)c1	Lmaj promast 98
CC(C)CC(c1nnnn1Cc1ccccc1)N1CCN(C(=O)c2ccco2)CC1 (stereo not drawn)	Lmaj promast 64.9 (no result: Cl transport mod)
COc1ccc(S(=O)(=O)Nc2cc3c4c(oc3c3ccccc23)CC(C)(C)CC4=O)cc1	Lmaj promast 100.2 (no result: ROMK mod)
Cc1ccc2cc(C(c3nnnn3C3CCCC3)N(Cc3ccco3)Cc3cccs3)c(=O)[nH]c2c1 (stereo not drawn)	Lmaj promast 82 (no result: Cl transport mod)
COc1cccc(NC(=O)CN(C)C(C)C(=O)Nc2cc([N+](=O)[O-])ccc2Cl)c1 (stereo not drawn)	none
COc1cc(/C=N/NC(=O)COc2ccc(Cl)cc2)ccc1OS(=O)(=O)c1ccc(C)cc1	Lmaj promast 98.7
CC(=O)O[C@H]1C2OC(=O)C(C)=C2[C@@H]2OC(=O)[C@]3(CCC4OC41C)OC23 (stereo partly drawn)	none
c1ccc(Nc2c3c(nc4ncnn24)CCC3)cc1	none
CCC(C)C(=O)Nc1ccc(OC)cc1[N+](=O)[O-] (stereo not drawn)	Lmaj promast 53
O=C1NC(=S)S/C1=C\c1ccc(SCc2ccco2)o1	Cl transport mod 119, ROMK mod -2.8, Calpain2 inh 52, WT yeast gro inh 69
O=C(NC(=S)NC1CCCCCC1)c1cncc(Br)c1	Cl transport mod 48, Lmaj promast 61
COc1cc(NC(=O)CN(C)Cc2cccc(F)c2)c(C)cc1[N+](=O)[O-]	none
Cc1ccc(N2C(=O)CC(NNc3nc4ccccc4s3)C2=O)cc1C (stereo not drawn)	Lmaj promast 56
CCOC(=O)Cn1nnnc1C(CC)N(Cc1cccs1)Cc1cc2ccc(OC)cc2[nH]c1=O (stereo not drawn)	Lmaj promast 99 (no result: ROMK mod)
CCOC(=O)[C@H]1O[C@@H]1C(=O)N[C@@H](CC(C)C)C(=O)NCCC(C)C	Calpain2 inh 97 (no result: ROMK mod, Lmaj promast)
CC(C)Sc1sc(C(=O)O)c(-c2ccc(Cl)cc2)c1C#N	none (no result: ROMK mod, WT yeast gro inh, Lmaj promast)
Oc1ccc(NCc2ccccc2OCc2ccccc2F)cc1	Lmaj promast 100
COc1ccc(-c2nncnn2)cc1	Lmaj promast 97 (no result: ROMK mod)
CC(C)C(=O)Nc1cc(S(=O)(=O)Nc2ccc(Cl)cc2)ccc1Cl	WT yeast gro inh 73.8 (no result: ROMK mod)
O=c1cc(/C=C/c2ccccc2)oc2c1ccc1ccccc12	WT yeast gro inh 81
O=C(CCN1C(=O)c2cccc3cccc(c23)C1=O)Nc1ccccc1	none
CCNC(=O)COC(=O)CCNC(=O)c1ccc(Cl)cc1	none (no result: ROMK mod, WT yeast gro inh, Lmaj promast)
OC(CN1CCN(Cc2ccccc2)CC1)c1ccccc1 (stereo not drawn)	Lmaj promast 69 (no result: Cl transport mod)
CC(C)N(C(=O)CSc1nnc(-c2cc3ccccc3cc2O)n1Cc1ccco1)C(C)C	Lmaj promast 54
O=[N+]([O-])c1cccc(S(=O)(=O)Nc2nc3ccccc3nc2Nc2cccc(S(=O)(=O)N3CCCCC3)c2)c1	Calpain2 inh 82.0 (no result: ROMK mod)
Cc1ccc(C(=O)Nc2ccc(S(=O)(=O)N3CCN(C)CC3)cc2)o1	none
Cc1c(C(=O)NCCSCc2c(F)cccc2Cl)cnn1-c1ccc(F)cc1	none (no result: ROMK mod, WT yeast gro inh, Lmaj promast)
N#CC1(Cc2ccc([N+](=O)[O-])cc2)c2ccccc2C=CN1C(=O)c1ccccc1 (stereo not drawn)	Lmaj promast 51.1
COc1ccc(Sc2ccc(/C=C3\C(=O)NN(c4ccccc4)C3=O)o2)cc1	Lmaj promast 56
CCC(c1nnnn1Cc1ccco1)N1CCN(C(=O)c2ccco2)CC1 (stereo not drawn)	none (no result: Cl transport mod, ROMK mod)
CN(Cc1ccccc1)S(=O)(=O)c1ccc(NS(=O)(=O)Cc2ccccc2)cc1	none (no result: Cl transport mod)
S=C(Nc1ccc(Cl)cc1)NC1CC2CCCC(C1)N2C1CC1 (stereo not drawn)	none (no result: Cl transport mod, ROMK mod)
CCOCCCNCc1ccc(OCCC(C)C)c(OC)c1	Lmaj promast 85
NS(=O)(=O)c1ccc(CCNC(=O)CSc2nnc3ccccn23)cc1	none
O=C(NCCCN1CCOCC1)c1ccccc1-c1ccccc1	WT yeast gro inh 74 (no result: Cl transport mod, ROMK mod)
O=c1[nH]c(CN2CCCCC2)nc2c1C1(CCCC1)Cc1ccccc1-2	none (no result: Calpain2 inh, WT yeast gro inh)
Cc1cc(C(=O)CSc2ncn[nH]2)c(C)n1-c1cccc(S(=O)(=O)N2CCOCC2)c1	Lmaj promast 59 (no result: ROMK mod)
CC(C)C(=O)N1CCN(c2ccc(NC(=O)COc3ccccc3[N+](=O)[O-])cc2)CC1	none
C=CCn1cc(C(=O)OCC)c(=O)c2ccc(F)cc21	none
CC1CN(C(=O)N[C@@H](Cc2ccccc2)C(=O)O)CC(C)O1 (stereo partly drawn)	Lmaj promast 79.7
COc1cc(NC(=O)COc2ccc(Cl)cc2)ccc1-c1cc2ccccc2oc1=O	Lmaj promast 63
COc1cc(CNn2c(C)n[nH]c2=S)cc(Br)c1OCc1ccc(F)cc1	none

Screens from PubChem BioAssay.
